Screening results from PubChem.
Rows were chosen to be rich in hits. Some 4.6% of all compounds tested hit in one or more screens of this group.
tim23-1 inh = growth inhibitors of tim23-1 mutant yeast, primary screen, luminescence, uHTS; S. cerevisiae tim23-1 growth, BacTiter-Glo luminescence, 24 h; inhibition, % at 20 µM; hit rate 1.3% among 330,000;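 active = growth inhibition of the mutant yeast at or above 50%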;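 also: temperature-sensitive mutant grown at 25 °C; plate controls were DMSO-treated mutant yeast for no effect and medium wells lacking yeast for full effect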
TIM10 inh = growth inhibitors of isogenic TIM10 control yeast, primary screen, counter-screen for tim10-1 yeast inhibitor project, luminescence, uHTS; S. cerevisiae TIM10 strain growth, BacTiter-Glo luminescence, 24 h; inhibition, % at 10 µM; hit rate 1.4% among 330,000;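 active = inhibition of 40% or more at the single tested concentration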;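 also: wild-type TIM10 isogenic control strain grown at permissive 25 °C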
tim10-1 inh = growth inhibitors of tim10-1 mutant yeast, primary screen, luminescence, uHTS. S. cerevisiae tim10-1 ts strain growth, BacTiter-Glo, 24 h. inhibition, % at 20 µM. hit rate 2.2% among 330,000;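 active = inhibition of at least 40%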;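 also: mutant grown at 25 °C; 0% = DMSO wells with yeast and 100% = wells holding no yeast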
NALP3 yeast inh = NALP3 inflammasome inhibitors in reconstituted yeast, primary screen, luminescence, uHTS; Yeast reconstituted NLRP3/ASC/caspase-1, beta-gal luminescence, 24 h; inhibition, % at 10 µM; hit rate 0.39% among 330,000; AID 2825, 2010;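 active = inhibition of 50% or more; inactive = inhibition below 50%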;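 also: plate controls were induced DMSO wells for no effect and uninduced yeast grown without galactose for full effect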
SKKanGAS inh = S. pyogenes SKKanGAS growth inhibitors in kanamycin, primary screen, streptokinase expression inhibitor project, SKKanGAS strain, BacTiter-Glo luminescence | 6 h | inhibition, % at 7.5 µM | hit rate 1.3% among 300,000;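 active = mean replicate score, as percent of positive control median, at least 50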;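 also: strain carries kanamycin resistance gene driven by streptokinase promoter and grows in 40 µg/ml kanamycin; loss of luminescence reflects streptokinase promoter inhibition or plain growth inhibition; 0% = median of DMSO wells and 100% = positive control at its reference dose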
tim10 confirm = growth inhibitors of wild-type TIM10 yeast, confirmation, counter-screen for tim10-1 synthetic lethality project, single concentration, luminescence, S. cerevisiae. shares compounds with TIM10 inh. S. cerevisiae tim10 strain growth, BacTiter-Glo luminescence, 24 h. inhibition, % at 10 µM. hit rate 63% among 4,600. AID 463215, 2010;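 active = inhibition of yeast growth at or above a set limit in either of two replicates at 10 µM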;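 also: this counterscreen used the strain with wild-type TIM10; 0% = yeast with DMSO and 100% = medium wells lacking yeast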
* marks the source's active call; other numbers are inactive results; · = no result given.

SMILES	tim23-1 inh	TIM10 inh	tim10-1 inh	NALP3 yeast inh	SKKanGAS inh	tim10 confirm
COc1ccc(N2C(=O)CC(Sc3nc(C)cc(C)c3C#N)C2=O)cc1 (centres undefined)	31	42*	30	5	1	28*
CC(C)NC(=O)Nc1ccc2c(c1)C(=O)N([C@H](C)CO)C[C@H](C)[C@@H](CN(C)S(=O)(=O)c1ccc(F)cc1)O2	-7	-5	4	14	·	·
COc1cc2nc(N(CCN(C)C)C(=O)c3ccc4ccccc4c3)sc2cc1OC	22	10	5	8	-9	·
Cc1ccc(-n2cc3c(-c4cccc(Br)c4)nnc(C)c3n2)cc1	41	44*	35	25	64*	31*
Fc1ccc(NC(=S)N2N=CCC2c2ccccc2)cc1 (centres undefined)	25	4	36	9	-3	·
Cc1ccc(Cl)cc1NC(=S)N1CCC(c2ccccc2)C1 (centres undefined)	14	52*	37	26	-1	37*
O=C(CSc1nnc(-c2ccccn2)o1)Nc1ccccc1F	-27	-10	-36	3	-1	·
CCOC(=O)c1sc(=NC(=O)c2cccs2)n(C)c1C	43	59*	1	49	-1	46*
O=C(NCC1CCCO1)c1ccc2[nH]c3c(c2c1)CCCC3 (centres undefined)	23	10	28	20	·	·
COCCN1C(=O)C(=O)/C(=C(/O)c2ccc(S(=O)(=O)N3CCCCC3)cc2)C1c1ccc(OC)cc1 (centres undefined)	-3	90*	1	3	-3	5
C=CCn1c(-c2cc(-c3ccccc3)sc2N)n[nH]c1=S	4	48*	16	33	-11	30
CCOC(=O)C1=C(C)NC(C)=C(C(=O)OCC)C1C(=O)OCC(=O)NC1CCCCC1	9	3	3	-5	·	·
COCCSc1nnc(NC(=O)c2ccco2)s1	16	67*	6	18	-2	12
COc1ccc(Nc2nc(Cl)c(C=O)s2)cc1	44	46*	29	11	2	18
Cc1ccccc1Cn1c(Cc2ccccc2)nc2ccccc21	46	42*	36	-52	28	45*
Cc1ccc(C)c(NC(=O)c2ccccc2O)c1	34	-4	5	49	-8	·
Cc1ccc(-c2nc(N)c3c(-c4ccc(C)cc4)nn(C(C)(C)C)c3n2)cc1	-21	-8	4	-20	-8	·
Oc1ccc(Br)cc1-c1cc(-c2ccccc2F)[nH]n1	-2	26	17	8	14	·
CCCCNC(=S)NNC(=O)c1cc(-c2cccnc2)nc2ccccc12	24	22	25	16	-2	·
Cc1ccc2cc3cc(C(=O)NCCCN4CC(C)CC(C)C4)oc3nc2c1 (centres undefined)	26	61*	25	-11	2	27
Clc1nc(-c2ccccc2)cc(-c2ccc(Br)cc2)n1	30	42*	38	9	8	33*
Cc1cc(C(=O)CCl)c(C)n1Cc1ccco1	34	46*	38	-83	0	34*
O=c1[nH]cnc2scc(C3COc4ccccc4O3)c12 (centres undefined)	-10	15	30	6	9	·
CC(=O)NC(c1ccccc1)c1cc([N+](=O)[O-])c2cccnc2c1O (centres undefined)	-17	27	25	28	34	·
COc1ccc(Oc2ccc(/C=C/C(=O)c3ccc(O)cc3)cc2[N+](=O)[O-])cc1	49	44*	31	32	-11	39*
SMILES	tim23-1 inh	TIM10 inh	tim10-1 inh	NALP3 yeast inh	SKKanGAS inh	tim10 confirm
CC(=O)c1cccc(NC(=S)NCCCCc2ccccc2)c1	33	41*	28	11	5	-16
CC1(NC(=O)CCNC(=O)c2ccc(C(C)(C)C)cc2)CCS(=O)(=O)C1 (centres undefined)	15	1	14	9	·	·
CCc1ccc(N(C(=O)c2ccco2)C(C(=O)NC2CCCC2)c2ccco2)cc1 (centres undefined)	23	42*	27	-1	3	-27
Cc1ccc(-c2nc3cc(N)ccc3o2)cc1	25	41*	36	-12	4	30*
COc1cc(/C=N/NC(=O)COc2ccccc2C)ccc1OC(=O)c1cccs1	28	43*	30	-2	21	41*
Cc1cccc(NC(=O)c2ccc([N+](=O)[O-])o2)n1	-18	60*	5	3	18	-26
Nc1cnc(Nc2ccc(Br)cc2)nc1N	1	7	5	31	13	·
CN(CC1COc2ccccc2O1)C(=S)Nc1ccccc1F (centres undefined)	43	41*	28	32	1	26
O=C(COC(=O)c1ccc(F)cc1F)Nc1cc(S(=O)(=O)N2CCOCC2)ccc1Cl	30	-2	18	19	·	·
CCOC(=O)N1CCN(C(=S)Nc2cc(OC)c(OC)cc2C(=O)OC)CC1	6	5	4	8	2	·
O=C(NNC(=O)c1ccc(O)cc1O)c1ccc(-c2ccccc2)cc1	3	-20	4	10	1	·
CCOc1ccc(-n2ccn(CC(=O)NCCc3ccccc3)c(=O)c2=O)cc1	17	9	18	10	1	·
CC(=O)/C(=C/c1ccc(N(C)C)cc1)C(=O)c1ccccc1	18	41*	15	-11	-1	-17
CSC1=C(C#N)C(=O)NC(c2ccc(Cl)cc2)S1 (centres undefined)	44	46*	31	6	1	23
Cn1cccc1/C=N/NC(=O)c1cccc(OC(F)(F)C(F)F)c1	12	6	14	1	0	·
Fc1ccc(CNCC2CCCO2)cc1 (centres undefined)	0	97*	0	26	0	-10
CCOC(=O)c1cnc2c(OC)cccc2c1N1CCN(c2ccccc2OC)CC1	34	42*	37	31	14	-23
COc1ccc2c(c1)CCC/C2=N/OC(=O)c1ccccc1OC	43	24	28	17	-4	·
CCn1c2ccccc2c2cc(CNCc3ccc(OC)cc3OC)ccc21	20	49*	2	36	16	23
O=C(CN1CCN(C(=O)C2CCCO2)CC1)Nc1ccc(Cl)c(Cl)c1 (centres undefined)	23	7	3	16	-10	·
